Shown are actives, neighbours in structure and some others; about 0.25% of the full set was active somewhere.
Tb PFK inh: T. brucei PFK enzyme inhibition | O15648 | T. brucei PFK, ADP-Glo luminescence | Potency, µM (series often up to 57.5 µM), most hits filed as inhibitors | actives 0.17% (n = 330,000); further: nearly all actives have a fitted effect of over 60% in size
Target sequence (O15648 whole entry, looked up): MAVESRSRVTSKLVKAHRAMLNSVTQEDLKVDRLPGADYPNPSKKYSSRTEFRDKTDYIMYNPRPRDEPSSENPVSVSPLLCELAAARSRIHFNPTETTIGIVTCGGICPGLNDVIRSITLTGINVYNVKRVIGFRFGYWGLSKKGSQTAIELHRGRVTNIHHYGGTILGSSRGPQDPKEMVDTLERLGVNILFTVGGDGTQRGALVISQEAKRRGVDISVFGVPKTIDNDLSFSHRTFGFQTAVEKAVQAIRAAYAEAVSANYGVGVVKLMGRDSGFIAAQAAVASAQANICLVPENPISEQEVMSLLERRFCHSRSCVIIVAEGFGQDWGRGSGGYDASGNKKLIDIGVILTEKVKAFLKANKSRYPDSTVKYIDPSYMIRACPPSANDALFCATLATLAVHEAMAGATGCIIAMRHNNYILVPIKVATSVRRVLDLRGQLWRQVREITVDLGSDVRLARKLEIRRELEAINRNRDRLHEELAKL
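PFK 1.25 nM, F6P 0.5 mM, ATP 0.1 mM, 0.1 M TEA pH 8.0, 5 mM MgCl2, 0.01% Tween20, 0.1% BSA; 45 min RT. ADP-Glo readout. qHTS titration up to 57 uM; curves fitted, compounds curve-classed.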
ERG Ets-DNA blk: inhibitors of human ERG Ets domain-DNA interaction | P11308 | Potency, µM (doses to about 76.9 µM), hits mostly inhibitors | actives 0.028% (n = 370,000) | fluorescence polarization, His-ERG Ets domain / labelled DNA; active means well fitted inhibition curve with a large enough effect in the polarisation, with a control signal flat; inconclusive means small, poorly fitted or top-dose-only effect, or effect the other way, or a change in a side signal; inactive means no such curve, though single readings can be large or run the other way; the % refers to the polarisation;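 further: polarization taken with two DNA probes labelled with fluorescein and Texas red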
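His-tagged ERG Ets domain (1 uM in the protein solution; 300mM KCl, 50mM Tris-HCl, 1mM EDTA, 1mM DTT, pH 7.5) received compound, then a probe mix of 5 nM fluorescein-DNA and 100nM Texas-615-DNA. Fluorescence polarization was read for both dyes.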
Pin1 inh: human Pin1 inhibition. Q13526. AID 504891. Potency, µM (doses to about 115 µM), hits mostly inhibitors. Pin1 FP peptide displacement, HiFluor488, 10 min. actives 0.009% (n = 390,000); active means well fitted inhibition curve with a large enough effect in the polarisation, with a control signal flat, not every such curve was filed as active; inconclusive means small, poorly fitted or top-dose-only effect, or effect the other way, or a change in a side signal; inactive means no such curve, though single readings can be large or run the other way; the % refers to the polarisation
PGK inhibitor: blocks T. brucei phosphoglycerate kinase; Potency, µM (top dose mostly 57.5 µM), most hits filed as inhibitors; PGK/GAPDH coupled, Kinase-Glo luminescence, 60 min; AID 602233; actives 0.043% (n = 380,000); further: nearly all actives have a fitted effect of over 60% in size
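Luminescent ATP detection (Kinase-Glo Plus) follows a 60-minute room-temperature incubation, with wells lacking PGK as controls. Buffer: 100 mM TEA (pH 7.6), 5 mM MgCl2, 0.01% Tween-20. Coupling enzyme GAPDH (100 nM final) supplies unstable 1,3-BPG in-well.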
BCR signal inh: inhibitors of chronic active B-cell receptor signaling; ABC-DLBCL IkBa-CBG/CBR reporter, luminescence ratio, 4 h; Potency, µM (series often up to 46.1 µM), hits mostly inhibitors; actives 0.05% (n = 340,000); active means well fitted inhibition curve with a large enough effect in the signal ratio, with a control signal flat, not every such curve was filed as active; inconclusive means small, poorly fitted or top-dose-only effect, or effect the other way, or a change in a side signal; the % refers to the signal ratio
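Compounds up to 46 uM were incubated four hours with TMD8 cells whose green CBG68 luciferase is fused to IkappaBalpha; red CBR luminescence normalised the signal, and concentration-effect curves were fitted to fusion, red and ratio data.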
Of the large screens only hits and unclear results are named; the others gave an inactive call. Unless noted, the call rests on the fitted dose curve; in most records, active means well fitted curve in the direction sought with a large enough effect; inconclusive means small, poorly fitted or top-dose-only effect, or another doubt; inactive means no such curve, though single readings can be large; an effect the other way counts as inactive or inconclusive.

COc1ccc(C2c3c(ncn(CCc4ccccc4)c3=N)Oc3ccc4ccccc4c32)cc1OC (stereo unspecified)	none (no result: Tb PFK inh, ERG Ets-DNA blk, PGK inhibitor, BCR signal inh)
N#CNc1nc(O)cc(=O)[nH]1	PGK inhibitor 28µM
Cc1cc(/C=C2\C(=O)NC(=O)N(Cc3ccccc3)C2=O)c(C)n1-c1ccc(Cl)c(C(=O)O)c1	PGK inhibitor 13µM
Cc1ccc(-c2cc(=O)c3ccccc3[nH]2)cc1	none
CCc1nn2c(=O)cc(N3CCN(C)CC3)nc2s1	none (no result: Tb PFK inh, ERG Ets-DNA blk, PGK inhibitor, BCR signal inh)
C[n+]1c2ccccc2nc2ccc(NCCO)cc21	Tb PFK inh inconclusive, ERG Ets-DNA blk 7.9µM, Pin1 inh inconclusive, PGK inhibitor inconclusive, BCR signal inh inconclusive
O=C(Cc1ccc(-n2c(=O)c3ccccc3n(Cc3ccccc3F)c2=O)cc1)NCC1CCCO1 (stereo unspecified)	BCR signal inh inconclusive
Cc1ccc2[nH]c(-c3ccccc3)cc(=O)c2c1	BCR signal inh 5.6µM
CC(=O)NNC(=O)c1cc2sccc2s1	none
COc1ccc(OC)c(CCNC(=O)Cn2nc(C)c3c(C)n(-c4ccc(C)cc4)nc3c2=O)c1	Pin1 inh inconclusive
CC1=NN(Cc2ccccc2)C(=O)C1C(c1ccc(Cl)cc1)C(C#N)C#N (stereo unspecified)	BCR signal inh 21µM (no result: ERG Ets-DNA blk)
COc1ccc(C2Nc3ccccc3C(=O)N2Cc2ccccc2)cc1COc1cccc(C)c1 (stereo unspecified)	none (no result: Tb PFK inh, ERG Ets-DNA blk, PGK inhibitor, BCR signal inh)
O=C(Cc1ccc(-n2c(=O)c3ccccc3n(Cc3ccc(F)cc3)c2=O)cc1)NCC1CCCO1 (stereo unspecified)	BCR signal inh 8.2µM
CC(C)(C)c1csc(NC(=O)CCS(=O)(=O)c2ccc(F)cc2)n1	none (no result: Tb PFK inh, ERG Ets-DNA blk, Pin1 inh, BCR signal inh)
CCSc1nc(O)cc(=O)[nH]1	none
CSc1ccccc1NC(=O)c1noc2c1CCC2	Tb PFK inh 17µM, Pin1 inh inconclusive, PGK inhibitor inconclusive, BCR signal inh inconclusive
CCCSc1nc(C)c(C(C)=O)cc1C#N	BCR signal inh 18µM
Cc1ccc(-n2sc3ccccc3c2=O)cc1	Tb PFK inh 9.5µM, BCR signal inh inconclusive
O=C(CCS(=O)(=O)c1ccc(F)cc1)Nc1nc(-c2ccncc2)cs1	Tb PFK inh 21µM
CC1=NN(Cc2ccccc2)C(=O)C1C(c1ccccc1)C(C#N)C#N (stereo unspecified)	BCR signal inh inconclusive
C=C1CCN(C(CC(C)C)C(=O)NCc2ccc(Cl)cc2)S(=O)(=O)c2ccccc21 (stereo unspecified)	none (no result: Tb PFK inh, ERG Ets-DNA blk, PGK inhibitor, BCR signal inh)
Brc1ccc(-c2csc(N3CCNCC3)n2)cc1	none (no result: Tb PFK inh, ERG Ets-DNA blk, PGK inhibitor, BCR signal inh)
CCCCN=C1NN=C(c2ccc3c(c2)OCCO3)CS1	BCR signal inh inconclusive
COc1ccc(OC)c(CCNC(=O)Cn2sc3nc(C)cc(C)c3c2=O)c1	Tb PFK inh 2.4µM, BCR signal inh inconclusive (no result: ERG Ets-DNA blk, Pin1 inh, PGK inhibitor)
CCCCC[C@H](O)/C=C/[C@H]1C=CC(=O)[C@@H]1C/C=C\CCCC(=O)O	Tb PFK inh 30µM, BCR signal inh inconclusive (no result: ERG Ets-DNA blk, Pin1 inh, PGK inhibitor)
Cn1ccnc1SCC(=O)c1ccc(Cl)cc1	BCR signal inh 18µM
c1cc2c(cc1C1=NNC(=NC3CC3)SC1)OCCO2	Tb PFK inh inconclusive, PGK inhibitor 13µM, BCR signal inh inconclusive
COC(=O)CSc1nc(C)c(C(C)=O)cc1C#N	BCR signal inh inconclusive
Cc1cc(/C=C2\C(=O)NC(=O)N(Cc3ccccc3Cl)C2=O)c(C)n1-c1ccc(C(=O)O)cc1	PGK inhibitor inconclusive
COc1cc(F)c(S(=O)(=O)N2CCN(S(=O)(=O)c3ccc(N)cc3)CC2)c(F)c1	none (no result: Tb PFK inh, ERG Ets-DNA blk, PGK inhibitor, BCR signal inh)
O=c1c2ccccc2sn1-c1ccc(Cl)cc1	none (no result: Tb PFK inh, ERG Ets-DNA blk, Pin1 inh, BCR signal inh)
O=C(Cc1ccc(-n2c(=O)c3ccccc3n(Cc3ccccc3Cl)c2=O)cc1)NCC1CCCO1 (stereo unspecified)	BCR signal inh 2.8µM
CCCCCC(O)C=CC1C(O)CC(O)C1CC=CCCCC(=O)O (stereo unspecified)	none (no result: Tb PFK inh, ERG Ets-DNA blk, Pin1 inh, BCR signal inh)
CC(=O)c1ccc2c(c1)C1C=CCC1C(C(=O)O)N2 (stereo unspecified)	Tb PFK inh 8.5µM, PGK inhibitor 14µM (no result: Pin1 inh)
Oc1cc(O)cc(/C=C/c2ccc(O)c(O)c2)c1	Tb PFK inh 8.5µM, PGK inhibitor inconclusive
COc1ccc(Nc2nc(C#N)nc(NC3CCCC3)n2)cc1	none (no result: Tb PFK inh, ERG Ets-DNA blk, PGK inhibitor, BCR signal inh)
NNC(=O)c1cc2sccc2s1	BCR signal inh 18µM
Cc1nn(C(C)(C)C)c(C)c1/C=N/OC(=O)Nc1ccc(Cl)c(Cl)c1	Tb PFK inh 17µM

Screening results deposited in PubChem BioAssay by National Center for Advancing Translational Sciences (NCATS).
